Data published in the supplement of paper PMC11732987, “Enantioselective OTUD7B fragment discovery through chemoproteomics screening and high-throughput optimisation” (Communications Chemistry, 2025).

What was measured:
Test in all cases: log2 ratio of Biotin-Ahx-Ub-VS probe labelling (fragment/DMSO); higher = less target engagement (more negative = stronger competition), active = hit call of the paper (q ≤ 0.05, log2 ratio ≤ -1)
Conditions in all cases: compound concentration: 200 uM; treatment time: 3 h
USP9X = USP9X (UniProt Q93008)
Sequence of USP9X (Q93008 whole entry, the tested form may be a part): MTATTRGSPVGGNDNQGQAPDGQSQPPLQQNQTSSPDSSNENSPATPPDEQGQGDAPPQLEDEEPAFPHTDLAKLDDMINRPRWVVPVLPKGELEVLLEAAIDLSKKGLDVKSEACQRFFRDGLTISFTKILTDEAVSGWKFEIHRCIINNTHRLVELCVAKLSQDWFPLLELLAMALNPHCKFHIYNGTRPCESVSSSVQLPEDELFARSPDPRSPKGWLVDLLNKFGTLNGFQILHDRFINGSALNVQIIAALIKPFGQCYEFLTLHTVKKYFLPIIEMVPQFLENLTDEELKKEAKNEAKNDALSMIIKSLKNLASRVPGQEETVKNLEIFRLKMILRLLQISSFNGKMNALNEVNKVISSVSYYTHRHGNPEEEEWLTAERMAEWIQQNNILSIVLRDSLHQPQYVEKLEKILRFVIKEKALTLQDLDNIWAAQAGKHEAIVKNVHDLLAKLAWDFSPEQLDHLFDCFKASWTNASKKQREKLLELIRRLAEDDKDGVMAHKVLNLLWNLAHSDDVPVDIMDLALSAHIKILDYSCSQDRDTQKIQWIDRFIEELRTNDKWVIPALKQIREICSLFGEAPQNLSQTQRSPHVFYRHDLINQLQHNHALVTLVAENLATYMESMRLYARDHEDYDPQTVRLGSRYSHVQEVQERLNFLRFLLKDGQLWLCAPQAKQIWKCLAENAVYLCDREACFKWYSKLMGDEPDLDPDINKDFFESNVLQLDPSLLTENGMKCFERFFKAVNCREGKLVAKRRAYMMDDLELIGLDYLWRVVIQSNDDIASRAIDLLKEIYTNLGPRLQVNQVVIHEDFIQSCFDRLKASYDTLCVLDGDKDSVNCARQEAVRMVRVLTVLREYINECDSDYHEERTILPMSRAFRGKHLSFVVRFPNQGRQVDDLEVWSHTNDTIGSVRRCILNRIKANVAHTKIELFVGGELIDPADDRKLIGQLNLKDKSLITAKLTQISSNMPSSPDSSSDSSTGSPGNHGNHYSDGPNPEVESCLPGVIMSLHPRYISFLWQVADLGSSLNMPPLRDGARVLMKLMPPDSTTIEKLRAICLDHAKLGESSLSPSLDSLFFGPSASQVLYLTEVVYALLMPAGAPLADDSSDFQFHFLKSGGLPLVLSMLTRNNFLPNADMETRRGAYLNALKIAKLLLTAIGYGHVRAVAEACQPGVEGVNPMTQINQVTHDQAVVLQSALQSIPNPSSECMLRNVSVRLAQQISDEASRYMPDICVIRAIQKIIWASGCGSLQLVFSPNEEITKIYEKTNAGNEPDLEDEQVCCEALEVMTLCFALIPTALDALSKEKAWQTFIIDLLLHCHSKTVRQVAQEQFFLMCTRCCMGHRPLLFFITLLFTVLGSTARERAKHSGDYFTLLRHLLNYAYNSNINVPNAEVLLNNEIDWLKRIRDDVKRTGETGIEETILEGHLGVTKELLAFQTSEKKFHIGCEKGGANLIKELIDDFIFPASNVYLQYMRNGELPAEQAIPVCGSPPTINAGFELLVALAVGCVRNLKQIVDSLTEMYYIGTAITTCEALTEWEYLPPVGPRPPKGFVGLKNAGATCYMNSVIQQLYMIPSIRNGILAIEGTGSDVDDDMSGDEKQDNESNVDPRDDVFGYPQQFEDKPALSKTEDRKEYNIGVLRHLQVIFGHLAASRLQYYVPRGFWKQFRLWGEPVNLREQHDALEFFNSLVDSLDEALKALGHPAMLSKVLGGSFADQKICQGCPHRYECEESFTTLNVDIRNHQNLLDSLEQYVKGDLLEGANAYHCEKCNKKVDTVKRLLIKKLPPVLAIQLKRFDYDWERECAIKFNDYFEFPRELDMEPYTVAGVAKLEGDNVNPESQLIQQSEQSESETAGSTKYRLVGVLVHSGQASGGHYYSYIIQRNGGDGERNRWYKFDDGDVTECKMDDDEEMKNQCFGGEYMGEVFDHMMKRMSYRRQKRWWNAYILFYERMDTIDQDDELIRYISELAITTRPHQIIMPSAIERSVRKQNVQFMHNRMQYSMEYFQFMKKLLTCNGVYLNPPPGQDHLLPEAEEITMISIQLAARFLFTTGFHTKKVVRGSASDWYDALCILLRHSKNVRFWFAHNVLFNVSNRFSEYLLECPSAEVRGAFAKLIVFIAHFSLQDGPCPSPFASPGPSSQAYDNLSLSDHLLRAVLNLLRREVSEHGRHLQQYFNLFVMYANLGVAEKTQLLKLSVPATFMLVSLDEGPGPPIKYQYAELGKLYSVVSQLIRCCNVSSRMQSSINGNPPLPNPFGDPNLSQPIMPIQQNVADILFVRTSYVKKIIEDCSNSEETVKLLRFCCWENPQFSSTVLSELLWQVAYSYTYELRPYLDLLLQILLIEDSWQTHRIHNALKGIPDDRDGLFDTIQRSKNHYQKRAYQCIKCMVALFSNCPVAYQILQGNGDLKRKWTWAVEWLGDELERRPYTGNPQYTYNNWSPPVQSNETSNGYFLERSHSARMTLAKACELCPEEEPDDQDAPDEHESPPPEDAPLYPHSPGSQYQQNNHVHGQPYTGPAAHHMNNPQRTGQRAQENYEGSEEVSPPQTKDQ
Procedure, shortened: (§1)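 HEK293T lysate (495 µg per sample, in Tris/CHAPS/IGEPAL buffer with protease inhibitors) was exposed in triplicate for 3 h to fragment at 200 µM or to vehicle, then to Biotin-Ahx-Ub-VS at 0.5 µM final for 1 h. Labelled DUBs were enriched on NeutrAvidin, digested with LysC and trypsin, and analysed by diaPASEF LC-MS/MS. Spectronaut label-free quantities were normalised to the global median, and values are average log2 ratios of fragment over vehicle from an unpaired t-test. Only proteins with ≥2 unique peptides were used.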

UniProt O00487 = target: UniProt O00487
Sequence of UniProt O00487 (O00487 whole entry): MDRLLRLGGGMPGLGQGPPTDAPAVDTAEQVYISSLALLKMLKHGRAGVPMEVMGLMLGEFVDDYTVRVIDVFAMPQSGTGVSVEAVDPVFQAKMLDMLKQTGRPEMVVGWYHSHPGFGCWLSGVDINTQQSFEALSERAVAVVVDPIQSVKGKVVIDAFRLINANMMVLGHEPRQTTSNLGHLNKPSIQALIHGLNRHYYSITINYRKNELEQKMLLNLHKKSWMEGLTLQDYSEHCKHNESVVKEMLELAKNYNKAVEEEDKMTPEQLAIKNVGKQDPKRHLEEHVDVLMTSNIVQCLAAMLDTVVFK
Procedure, shortened: as §1

UniProt O00507 = target: UniProt O00507
Procedure, shortened: as §1

UniProt P51784 = target: UniProt P51784
Sequence of UniProt P51784 (P51784 whole entry): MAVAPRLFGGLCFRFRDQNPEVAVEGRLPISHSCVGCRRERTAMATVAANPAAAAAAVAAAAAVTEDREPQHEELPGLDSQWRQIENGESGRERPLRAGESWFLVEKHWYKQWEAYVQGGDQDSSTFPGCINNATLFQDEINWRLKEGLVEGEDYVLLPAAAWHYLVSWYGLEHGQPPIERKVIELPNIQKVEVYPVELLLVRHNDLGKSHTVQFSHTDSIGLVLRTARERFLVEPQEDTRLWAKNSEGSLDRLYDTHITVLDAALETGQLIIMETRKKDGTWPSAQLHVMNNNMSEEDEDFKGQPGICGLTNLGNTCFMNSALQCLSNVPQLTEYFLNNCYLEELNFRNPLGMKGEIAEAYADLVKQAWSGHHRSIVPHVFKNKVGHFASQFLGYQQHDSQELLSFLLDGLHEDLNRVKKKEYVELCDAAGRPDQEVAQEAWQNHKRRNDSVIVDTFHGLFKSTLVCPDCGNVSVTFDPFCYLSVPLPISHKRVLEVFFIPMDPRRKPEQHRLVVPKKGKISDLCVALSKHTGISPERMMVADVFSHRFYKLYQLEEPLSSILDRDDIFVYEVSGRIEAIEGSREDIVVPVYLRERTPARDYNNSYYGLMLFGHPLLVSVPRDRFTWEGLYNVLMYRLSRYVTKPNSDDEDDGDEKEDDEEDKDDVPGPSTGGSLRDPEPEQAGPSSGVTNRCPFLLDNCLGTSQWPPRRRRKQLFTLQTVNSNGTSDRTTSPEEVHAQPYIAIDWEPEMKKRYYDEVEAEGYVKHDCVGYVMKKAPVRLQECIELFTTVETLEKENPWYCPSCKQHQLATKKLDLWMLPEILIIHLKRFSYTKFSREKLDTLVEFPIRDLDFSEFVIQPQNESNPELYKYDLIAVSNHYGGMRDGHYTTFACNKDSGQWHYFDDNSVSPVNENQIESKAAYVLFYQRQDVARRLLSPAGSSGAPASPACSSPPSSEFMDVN
Procedure, shortened: as §1

UniProt Q5T2D3 = target: T1, UniProt Q5T2D3
T1 sequence (whole entry): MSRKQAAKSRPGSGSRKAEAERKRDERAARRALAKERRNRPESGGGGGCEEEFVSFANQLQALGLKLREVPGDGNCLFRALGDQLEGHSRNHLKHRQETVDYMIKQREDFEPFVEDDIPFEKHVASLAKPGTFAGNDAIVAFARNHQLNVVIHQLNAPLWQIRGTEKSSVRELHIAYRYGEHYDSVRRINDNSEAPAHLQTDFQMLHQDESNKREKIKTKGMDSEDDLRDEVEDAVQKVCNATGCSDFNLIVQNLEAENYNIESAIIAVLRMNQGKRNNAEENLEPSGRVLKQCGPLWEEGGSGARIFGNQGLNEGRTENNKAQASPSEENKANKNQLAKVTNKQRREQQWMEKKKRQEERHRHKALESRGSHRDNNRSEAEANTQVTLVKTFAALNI
Procedure, shortened: as §1

UniProt Q8TE49 = target: T2, UniProt Q8TE49
T2 sequence (whole entry): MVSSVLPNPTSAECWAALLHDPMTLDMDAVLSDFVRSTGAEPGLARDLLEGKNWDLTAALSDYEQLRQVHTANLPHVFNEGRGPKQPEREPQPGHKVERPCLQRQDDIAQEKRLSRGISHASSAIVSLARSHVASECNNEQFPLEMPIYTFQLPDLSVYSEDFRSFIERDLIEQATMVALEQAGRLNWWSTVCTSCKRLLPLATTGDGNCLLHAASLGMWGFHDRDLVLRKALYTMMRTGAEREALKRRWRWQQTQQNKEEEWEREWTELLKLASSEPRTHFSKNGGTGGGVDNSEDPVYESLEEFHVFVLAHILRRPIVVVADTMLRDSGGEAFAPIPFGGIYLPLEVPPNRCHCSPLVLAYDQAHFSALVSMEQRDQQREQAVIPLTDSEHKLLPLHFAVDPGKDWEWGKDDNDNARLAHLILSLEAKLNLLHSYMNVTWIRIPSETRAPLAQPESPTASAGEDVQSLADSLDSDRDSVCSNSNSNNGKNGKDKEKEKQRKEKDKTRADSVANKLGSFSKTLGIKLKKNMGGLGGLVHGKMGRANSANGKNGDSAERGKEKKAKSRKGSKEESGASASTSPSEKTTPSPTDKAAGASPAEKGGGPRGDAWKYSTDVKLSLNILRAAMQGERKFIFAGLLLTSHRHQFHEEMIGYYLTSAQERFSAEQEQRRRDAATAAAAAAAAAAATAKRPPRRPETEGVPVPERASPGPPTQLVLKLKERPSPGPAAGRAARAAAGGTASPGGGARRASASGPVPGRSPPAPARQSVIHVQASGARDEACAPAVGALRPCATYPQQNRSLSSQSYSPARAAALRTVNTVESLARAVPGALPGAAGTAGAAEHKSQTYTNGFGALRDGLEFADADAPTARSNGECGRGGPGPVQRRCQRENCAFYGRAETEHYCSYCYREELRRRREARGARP
Procedure, shortened: as §1

UniProt Q9P2H5 = target: T3, UniProt Q9P2H5
T3 sequence (whole entry): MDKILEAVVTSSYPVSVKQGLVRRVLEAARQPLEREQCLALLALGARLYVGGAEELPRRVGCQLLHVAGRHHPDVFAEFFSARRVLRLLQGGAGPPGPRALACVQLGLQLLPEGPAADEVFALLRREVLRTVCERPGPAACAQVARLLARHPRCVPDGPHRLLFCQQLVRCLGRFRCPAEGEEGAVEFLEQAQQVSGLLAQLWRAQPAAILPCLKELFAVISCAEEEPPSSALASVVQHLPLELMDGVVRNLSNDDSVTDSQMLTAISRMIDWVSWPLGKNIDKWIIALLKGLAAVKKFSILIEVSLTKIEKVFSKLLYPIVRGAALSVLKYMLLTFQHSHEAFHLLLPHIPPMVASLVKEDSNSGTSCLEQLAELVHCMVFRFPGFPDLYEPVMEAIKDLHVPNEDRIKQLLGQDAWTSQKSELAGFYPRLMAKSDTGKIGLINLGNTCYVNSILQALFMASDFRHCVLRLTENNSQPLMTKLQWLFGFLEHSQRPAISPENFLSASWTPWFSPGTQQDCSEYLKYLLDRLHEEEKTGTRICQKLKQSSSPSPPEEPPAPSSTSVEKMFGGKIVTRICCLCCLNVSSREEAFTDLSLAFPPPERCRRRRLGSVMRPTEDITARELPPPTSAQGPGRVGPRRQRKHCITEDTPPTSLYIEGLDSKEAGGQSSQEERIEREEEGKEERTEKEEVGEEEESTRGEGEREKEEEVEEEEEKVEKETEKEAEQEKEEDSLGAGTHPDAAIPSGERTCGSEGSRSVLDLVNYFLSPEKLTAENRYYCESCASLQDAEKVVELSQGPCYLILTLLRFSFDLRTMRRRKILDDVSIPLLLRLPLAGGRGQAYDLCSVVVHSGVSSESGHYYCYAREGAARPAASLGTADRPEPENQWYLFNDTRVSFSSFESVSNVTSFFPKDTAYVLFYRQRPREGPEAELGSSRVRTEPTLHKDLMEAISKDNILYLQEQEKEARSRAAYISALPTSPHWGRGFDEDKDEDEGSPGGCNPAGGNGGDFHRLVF
Procedure, shortened: as §1

UniProt Q9UGI0 = target: T4, UniProt Q9UGI0
T4 sequence (whole entry): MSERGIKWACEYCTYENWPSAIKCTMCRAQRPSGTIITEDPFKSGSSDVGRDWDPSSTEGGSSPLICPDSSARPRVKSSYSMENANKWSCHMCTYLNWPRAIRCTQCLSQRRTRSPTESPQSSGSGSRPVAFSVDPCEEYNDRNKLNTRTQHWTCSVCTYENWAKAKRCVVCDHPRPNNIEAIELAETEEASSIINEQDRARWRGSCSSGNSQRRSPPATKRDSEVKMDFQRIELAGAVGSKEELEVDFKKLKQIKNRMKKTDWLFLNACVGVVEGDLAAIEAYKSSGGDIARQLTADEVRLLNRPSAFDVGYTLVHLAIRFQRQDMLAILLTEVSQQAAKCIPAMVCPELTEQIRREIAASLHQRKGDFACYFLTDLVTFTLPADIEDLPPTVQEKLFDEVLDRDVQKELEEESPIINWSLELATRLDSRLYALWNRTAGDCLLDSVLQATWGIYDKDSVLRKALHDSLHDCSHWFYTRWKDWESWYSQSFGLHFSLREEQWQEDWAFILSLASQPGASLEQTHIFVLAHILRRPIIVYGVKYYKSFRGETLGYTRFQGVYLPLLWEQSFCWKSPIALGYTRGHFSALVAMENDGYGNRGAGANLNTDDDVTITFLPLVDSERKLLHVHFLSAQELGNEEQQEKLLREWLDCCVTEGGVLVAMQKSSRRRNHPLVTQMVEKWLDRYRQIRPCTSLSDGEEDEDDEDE
Procedure, shortened: as §1

YOD1 = target: T5, YOD1 (UniProt Q5VVQ6)
T5 sequence (whole entry): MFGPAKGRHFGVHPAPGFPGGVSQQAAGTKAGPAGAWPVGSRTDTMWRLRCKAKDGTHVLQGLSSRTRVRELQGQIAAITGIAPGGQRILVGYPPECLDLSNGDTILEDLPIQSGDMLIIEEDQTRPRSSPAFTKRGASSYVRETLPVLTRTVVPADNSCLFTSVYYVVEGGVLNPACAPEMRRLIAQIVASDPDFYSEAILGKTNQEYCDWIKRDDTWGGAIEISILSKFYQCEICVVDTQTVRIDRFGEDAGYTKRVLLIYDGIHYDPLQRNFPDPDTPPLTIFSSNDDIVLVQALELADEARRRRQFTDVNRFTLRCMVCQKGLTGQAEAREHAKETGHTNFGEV
Procedure, shortened: as §1

Measured: log2 ratio of Biotin-Ahx-Ub-VS probe labelling

O=C(CCl)N1CC2(CCOCC2)C1
inactive: USP9X -0.238 | UniProt O00487 -0.0916 | UniProt O00507 -0.0593 | UniProt P51784 0.164 | UniProt Q5T2D3 -0.249 | UniProt Q8TE49 -0.469 | UniProt Q9P2H5 -0.109 | UniProt Q9UGI0 -0.328 | YOD1 -0.131
